The subject of the first experiment is DAPK1.
Compound `Cl.Cl.c1ccc(-c2cc3ccncc3cc2OC2CCNCC2)cc1` [GSK1122999] came in with a Kd of 300 nM. Still for that read-out and setting: the same measure for `COc1ccc(-c2nc3n(c2-c2ccncc2)CCC3)cc1` [SKF-104493]: more than 10000 nM; for `CC(=O)Nc1n[nH]c2ncc(-c3ccccc3)cc12` [SB-548492]: more than 10000 nM.

In another experiment the test system is DAPK3.
The compound `FC(F)(F)c1ccc(-c2cc(-c3c[nH]nc3-c3ccccn3)ccn2)cc1` [GW599550] came in with a Kd of more than 10000 nM.

In the case of `Cl.Cl.c1ccc(-c2cc3ccncc3cc2OC2CCNCC2)cc1` [GSK1122999], binding was put at a Kd of 170 nM.

`Cn1cc(-c2ccc3c(c2)CCN3C(=O)Cc2cccc(C(F)(F)F)c2)c2c(N)ncnc21` [GSK2606414]: the Kd was more than 10000 nM. The same measure, in the same setting: next, `O=C(c1ccc(-c2cc(-c3c[nH]nc3-c3ccccn3)ccn2)cc1)N1CCCC1` [GW792479]: more than 10000 nM.

For a further experiment, the system named is DDR1.
Turning to `Fc1ccc(Nc2nccc(-c3c(-c4ccc(Cl)cc4)nn4ncccc34)n2)cc1F` [GW829058], binding was characterised by a dissociation constant (Kd) of 750 nM. Same read-out and setting: next, `O=C(Nc1ccccc1)Nc1ccc(Oc2ccc3nccn3n2)cc1`: 9.3 nM; `COc1ccc(-c2oc3ncnc(N)c3c2-c2ccc(OC)cc2)cc1` [SB-589132]: 650 nM. Still for that read-out and setting: next, `Cn1cc(-c2ccc3c(c2)CCN3C(=O)Cc2cccc(C(F)(F)F)c2)c2c(N)ncnc21` [GSK2606414]: 280 nM. Same read-out and setting: next, `FC(F)(F)c1ccc(-c2nn3ncccc3c2-c2ccnc(Nc3cccc(C(F)(F)F)c3)n2)cc1` [GW828205]: more than 10000 nM.

A further experiment deals with T1, DMPK2.
T1 construct: gene CDC42BPG
Compound `Clc1cccc(-c2nc(Nc3ccncc3)c3ccccc3n2)c1` [GW873004] yielded a dissociation constant (Kd) of more than 10000 nM.

In the case of `CNc1nccc(-c2c(-c3ccc(F)cc3)ncn2CCCN2CCOCC2)n1` [SB-222516], the dissociation constant Kd is more than 10000 nM. Take `CCCc1ccc(S(=O)(=O)NC2CCN(c3ccnc(Nc4ccc(OC)cc4)n3)C2)cc1` (stereo not drawn) [GSK1379737]: the Kd is more than 10000 nM.

For the origin of these results see paper PMC5540273 (PLoS ONE, 2017).
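Note: kd values determined as follow-up on hits from a single-replicate KINOMEscan panel screen.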
